Assay [1] in a line: antimalarial activity against Dd2 strain (AID 2302;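 active means growth inhibition above 50% at the single 2 µM test dose, taken to imply half-maximal potency below 2 µM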;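 further: 0% = DMSO untreated growth and 100% = chloroquine plus artemisinin killed control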). The following applies: P. falciparum Dd2 in RBCs, LDH growth readout, 72 h; at 2 µM; hits give high values.
The nature of assay [2]: HepG2 cytotoxicity, primary screen, cytotoxicity control for P. falciparum antimalarial project, cell-based, ATP luminescence (AID 2303;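 active means inhibition above 50%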;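 further: 0% = DMSO wells and 100% = digitonin-killed cells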). The settings on record: HepG2 viability, 24-48 h, at 10 µM, hits give high values.
Assay [3] addresses L-lactate dehydrogenase (Plasmodium falciparum (isolate CDC / Honduras)) (UniProt Q27743). Put plainly: PfLDH activity inhibition – cell lysate, 3D7 strain, counter-screen for P. falciparum growth inhibition project (AID 2304).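 Further: 0% = vehicle and 100% = reference inhibitor.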 The following applies: P. falciparum 3D7 crude extract, LDH APAD/NBT absorbance; at 2 µM; hits give high values.
Assay [4] can be described thus: inhibition of 3D7 malaria parasite growth – strain 3D7 (AID 2306).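 Further: 0% = DMSO wells and 100% = chloroquine plus artemisinin control wells.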 The settings on record: P. falciparum 3D7 erythrocytic growth, LDH absorbance, 72 h; at 2 µM; hits give high values.
Assay [5] has as its target Calcium-dependent protein kinase 1 (Plasmodium falciparum (isolate 3D7)) (UniProt P62344). Kind of assay: PfCDPK1 kinase inhibitors, biochemical, TCAMS library (AID 1159585; cut-off not given, nearly all actives have IC50 up to about 0.98 µM;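 further: inhibitors leave more ATP so luminescence rises with inhibition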). The settings on record: recombinant PfCDPK1, Kinase-Glo ATP depletion luminescence. (In general: In Kinase-Glo more light means more ATP remaining.)
In assay [6] the target is Plasmodium falciparum protein kinase 6 (PK6, PF3D7_1337100) (UniProt Q8IDW1). Put plainly: PfPK6 kinase inhibitors, biochemical, TCAMS library (AID 1159586). The settings on record: recombinant PfPK6, Kinase-Glo ATP depletion luminescence.
Sequence of Plasmodium falciparum protein kinase 6 (PK6, PF3D7_1337100) (Q8IDW1 1-305): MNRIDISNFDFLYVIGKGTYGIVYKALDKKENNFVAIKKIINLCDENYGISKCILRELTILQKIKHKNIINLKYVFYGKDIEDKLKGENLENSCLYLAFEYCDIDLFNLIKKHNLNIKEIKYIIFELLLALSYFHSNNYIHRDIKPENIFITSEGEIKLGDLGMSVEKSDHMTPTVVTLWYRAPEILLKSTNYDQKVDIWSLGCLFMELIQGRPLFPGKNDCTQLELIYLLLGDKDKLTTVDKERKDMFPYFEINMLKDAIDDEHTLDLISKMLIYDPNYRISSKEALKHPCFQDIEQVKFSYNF
Assay [7] concerns the target Protein kinase 7 (PK7), Plasmodium falciparum 3D7 (PF3D7_0213400) (UniProt Q7YTF7). Put plainly: inhibition of Plasmodium PK7 catalytic activity – biochemical, TCAMS antimalarial set, Kinase-Glo luminescence (AID 1159587). The settings on record: recombinant PfPK7, Kinase-Glo ATP depletion luminescence.
Assay [8] concerns the target Calcium-dependent protein kinase 4 (Plasmodium falciparum (isolate 3D7)) (UniProt Q8IBS5). Put plainly: PfCDPK4 kinase inhibitors, biochemical, TCAMS library (AID 1159588; cut-off not given, nearly all actives have IC50 up to about 0.91 µM). The settings on record: recombinant PfCDPK4, Kinase-Glo ATP depletion luminescence.

Values without a mark were called inactive. For part of these data: Results with a measured potency or affinity are listed apart. Activity calls are given as the source filed them. Unless noted, how the calls were made is not given here.

Sequence of Protein kinase 7 (PK7), Plasmodium falciparum 3D7 (PF3D7_0213400) (Q7YTF7 1-343): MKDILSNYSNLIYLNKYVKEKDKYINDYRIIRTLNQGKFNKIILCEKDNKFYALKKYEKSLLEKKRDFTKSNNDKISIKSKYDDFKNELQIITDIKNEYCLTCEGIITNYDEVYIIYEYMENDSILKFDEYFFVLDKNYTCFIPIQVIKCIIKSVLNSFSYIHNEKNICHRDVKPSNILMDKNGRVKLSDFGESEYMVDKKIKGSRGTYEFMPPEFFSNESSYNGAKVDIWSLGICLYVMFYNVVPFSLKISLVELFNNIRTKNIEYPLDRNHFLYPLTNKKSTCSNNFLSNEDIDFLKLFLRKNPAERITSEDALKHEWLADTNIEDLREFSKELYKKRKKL
Sequence of Calcium-dependent protein kinase 4 (Plasmodium falciparum (isolate 3D7)) (Q8IBS5 whole entry, looked up): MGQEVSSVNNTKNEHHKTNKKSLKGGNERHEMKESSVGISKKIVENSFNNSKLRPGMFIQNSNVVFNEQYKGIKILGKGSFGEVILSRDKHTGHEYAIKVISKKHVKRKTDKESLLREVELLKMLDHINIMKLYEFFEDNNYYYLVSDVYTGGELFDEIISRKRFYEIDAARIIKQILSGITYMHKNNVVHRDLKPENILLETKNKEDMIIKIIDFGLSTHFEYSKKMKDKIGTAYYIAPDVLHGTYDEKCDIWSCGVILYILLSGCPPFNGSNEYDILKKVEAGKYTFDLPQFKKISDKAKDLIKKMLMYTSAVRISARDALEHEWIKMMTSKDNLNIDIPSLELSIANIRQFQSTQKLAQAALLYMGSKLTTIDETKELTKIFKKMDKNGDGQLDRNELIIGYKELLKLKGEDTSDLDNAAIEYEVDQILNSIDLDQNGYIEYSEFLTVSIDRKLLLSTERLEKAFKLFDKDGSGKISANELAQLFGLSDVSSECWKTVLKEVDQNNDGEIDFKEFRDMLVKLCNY
Sequence of L-lactate dehydrogenase (Plasmodium falciparum (isolate CDC / Honduras)) (Q27743 whole entry, looked up): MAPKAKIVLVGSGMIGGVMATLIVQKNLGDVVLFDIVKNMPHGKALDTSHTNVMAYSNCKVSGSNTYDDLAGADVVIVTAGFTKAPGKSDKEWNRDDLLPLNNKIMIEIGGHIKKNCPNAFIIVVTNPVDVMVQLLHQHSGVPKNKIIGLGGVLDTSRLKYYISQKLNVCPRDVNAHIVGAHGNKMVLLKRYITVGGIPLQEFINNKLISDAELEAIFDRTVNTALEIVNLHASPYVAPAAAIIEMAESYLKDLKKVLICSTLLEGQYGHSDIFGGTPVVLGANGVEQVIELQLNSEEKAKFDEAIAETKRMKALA
Sequence of Calcium-dependent protein kinase 1 (Plasmodium falciparum (isolate 3D7)) (P62344 whole entry, looked up): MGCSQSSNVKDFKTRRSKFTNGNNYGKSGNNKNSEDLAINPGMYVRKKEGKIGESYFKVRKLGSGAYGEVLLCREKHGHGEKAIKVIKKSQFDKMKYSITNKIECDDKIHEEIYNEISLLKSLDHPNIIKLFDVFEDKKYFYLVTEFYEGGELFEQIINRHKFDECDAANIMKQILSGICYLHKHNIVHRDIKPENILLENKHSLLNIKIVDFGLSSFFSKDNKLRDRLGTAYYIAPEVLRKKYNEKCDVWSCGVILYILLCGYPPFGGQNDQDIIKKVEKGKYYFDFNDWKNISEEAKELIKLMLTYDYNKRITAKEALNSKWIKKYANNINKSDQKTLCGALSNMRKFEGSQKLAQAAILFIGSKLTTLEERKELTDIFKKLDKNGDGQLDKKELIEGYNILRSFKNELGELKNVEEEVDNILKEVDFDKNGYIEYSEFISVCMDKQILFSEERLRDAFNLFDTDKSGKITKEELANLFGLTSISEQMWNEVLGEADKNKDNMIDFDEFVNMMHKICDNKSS

By inhibition is commonly meant the change of the read-out against control, counted positive when it falls. In the case of `Cc1cccc2[nH]c(-c3cccc(-c4ccc(NC(=O)C(C)CN5CCN(C)CC5)cc4)c3)nc12` (centres undefined), the results for the growth inhibition in assay [1] and in assay [4] were 100% (active) and 99% (active), respectively. Further, the inhibition in assay [2] is 7%; in assay [3], -6%. In addition, the result in assay [5], in assay [6], in assay [7] and in assay [8] was inactive.
On to `CCCn1c(=N)c(C(=O)NCCc2ccccc2)cc2c(=O)n3cccc(C)c3nc21`, for which the growth inhibition in assay [1] is 64% (active); in assay [4], 100% (active). The inhibition in assay [2] was 8%; in assay [3], 2%. The result in assay [5], in assay [6], in assay [7] and in assay [8] was inactive.
Consider `O=C(Nc1cccc2ccccc12)N1CCc2cc3nccc(N4CCN5CCC[C@H]5C4)c3cc21`, for which the growth inhibition in assay [1] was 86% (active); in assay [4], 99% (active). Further, the inhibition is 11% in assay [2] and 0% in assay [3]. Besides, the result in assay [5], in assay [6], in assay [7] and in assay [8] was inactive.
Take `COc1ccc2nccc(NC(=O)C3CCC(NCc4cnc(SC)c([N+](=O)[O-])c4)CC3)c2n1` (centres undefined): the growth inhibition was 44% in assay [1] and 89% (active) in assay [4]. The figures for the inhibition in assay [2] and in assay [3] were 8% and 5%, respectively. The outcome in assay [5], in assay [6], in assay [7] and in assay [8] was inactive.
On to `CCOC(=O)/C(=N\OC(C(=O)OC(C)(C)C)c1ccccc1)c1csc(NC(c2ccccc2)(c2ccccc2)c2ccccc2)n1` (centres undefined), for which the results for the growth inhibition in assay [1] and in assay [4] were 68% (active) and 89% (active), respectively. Besides, the inhibition in assay [2] was 14%; in assay [3], 5%. The result in assay [5], in assay [6], in assay [7] and in assay [8] was inactive.
Take `COc1ccc(C(=O)Nc2ccc(-c3nc4ccc(C)cc4[nH]3)cc2)cc1OC`: the growth inhibition in assay [1] was 38%; in assay [4] it was 100% (active). The inhibition in assay [2] was 70% (active); in assay [3] it was 0%. The result in assay [5], in assay [6], in assay [7] and in assay [8] was inactive.
With `Cc1noc(C)c1-c1cccc(CNCc2ccc(-c3ccc(-c4nc5c(C)cccc5[nH]4)cc3)cc2)c1`, the growth inhibition was 95% (active) in assay [1] and 102% (active) in assay [4]. Further, the inhibition is 28% in assay [2] and 5% in assay [3]. Moreover, the result in assay [5], in assay [6], in assay [7] and in assay [8] was inactive.
Turning to `CN1CCCN(Cc2ccc(-c3ccc(NC(=O)c4cccc(Cl)c4)cc3)cc2)CC1`, the growth inhibition in assay [1] was 64% (active); in assay [4], 95% (active). Also, the values for the inhibition in assay [2] and in assay [3] were 55% (active) and 2%, respectively. Also, the result in assay [5], in assay [6], in assay [7] and in assay [8] was inactive.
Regarding `CCN(CC)c1ccc(C(c2ccc(N(CC)CC)cc2)c2cccc([N+](=O)[O-])c2)cc1`, the growth inhibition in assay [1] was 68% (active); in assay [4], 91% (active). Besides, the inhibition in assay [2] was 39%; in assay [3], -1%. Moreover, the outcome in assay [5], in assay [6], in assay [7] and in assay [8] was inactive.
As for `CC(Cl)=CCc1c(C)[nH]c2c(ccc3ccccc32)c1=O`, the growth inhibition in assay [1] and in assay [4] was 96% (active) each time. In addition, the inhibition in assay [2] was 24%; in assay [3] it was 8%. Besides, the result in assay [5], in assay [6], in assay [7] and in assay [8] was inactive.
On to `CCOCCCn1c(=N)c(C(=O)NCc2ccc(F)cc2)cc2c(=O)n3cccc(C)c3nc21`, for which the growth inhibition in assay [1] was 40%; in assay [4], 101% (active). Besides, the inhibition is 21% in assay [2] and 5% in assay [3]. Moreover, the result in assay [5], in assay [6], in assay [7] and in assay [8] was inactive.
As to `O=S(=O)(Nc1cccc(CCN2CCC(N3CCCCC3)CC2)c1)c1ccc(Oc2ccccc2)nc1`, the figures for the growth inhibition in assay [1] and in assay [4] were -4% and 99% (active), respectively. Further, the values for the inhibition in assay [2] and in assay [3] were 8% and -2%, respectively. Also, the outcome in assay [5], in assay [6], in assay [7] and in assay [8] was inactive.
`Fc1ccc(C(OCC2CCCN(Cc3cccc4cccnc34)C2)c2ccc(F)cc2)cc1` (centres undefined): the figures for the growth inhibition in assay [1] and in assay [4] were 97% (active) and 98% (active), respectively. Also, the inhibition was 21% in assay [2] and 3% in assay [3]. Moreover, the result in assay [5], in assay [6], in assay [7] and in assay [8] was inactive.
In the case of `CCC(Cc1cnc2nc(N)nc(N)c2n1)c1ccc(C(=O)N[C@@H](CCC(=O)O)C(=O)O)cc1` (some centres undefined), the growth inhibition in assay [1] was 98% (active); in assay [4] it was 93% (active). The results for the inhibition in assay [2] and in assay [3] were 64% (active) and -2%, respectively. For the same molecule, the outcome in assay [5], in assay [6], in assay [7] and in assay [8] was inactive.
For `Fc1ccc2nc(Nc3nc(-c4ccccn4)cs3)sc2c1`, the results for the growth inhibition in assay [1] and in assay [4] were 100% (active) and 102% (active), respectively. For the same molecule, the inhibition in assay [2] is 42%; in assay [3] it was 3%. Also, the outcome in assay [5], in assay [6], in assay [7] and in assay [8] was inactive.
On to `Cc1noc(-c2ccc(NC[C@@H](C)NC[C@H](O)c3cccc(Cl)c3)cc2)n1`, for which the growth inhibition in assay [1] was 84% (active); in assay [4], 97% (active). Also, the inhibition was 11% in assay [2] and -1% in assay [3]. Also, the outcome in assay [5], in assay [6], in assay [7] and in assay [8] was inactive.
In the case of `CC1CCc2c(C(=O)N3CCc4ccccc4C3)csc2C1` (centres undefined), the growth inhibition was 75% (active) in assay [1] and 99% (active) in assay [4]. Moreover, the inhibition in assay [2] was 9%; in assay [3] it was -3%. In addition, the outcome in assay [5], in assay [6], in assay [7] and in assay [8] was inactive.
As for `O=C(Nc1cccc(-c2cccc(-c3nc4ccccc4[nH]3)c2)c1)c1ccoc1`, the growth inhibition was 36% in assay [1] and 85% (active) in assay [4]. For the same molecule, the inhibition in assay [2] is 19%; in assay [3], 5%. Also, the outcome in assay [5], in assay [6], in assay [7] and in assay [8] was inactive.

These data come from PubChem BioAssay.
